The supplement of paper PMC10849652
Of roughly 7,900 targets only a part is listed; those with a hit were picked by preference. About 0.6% of all pairs of compound and target were hits.

How the values were obtained:
Assay in all cases: log2 fold change, soluble protein after heating vs DMSO (PISA); higher = thermal stabilisation; K562 cells, 10 uM, 30 min; active = over 0.2 and 3.5 SD of the protein, either way, in both replicates (recomputed)
[1] = compound: CC1=C(C=C(C=C1)NC(=O)C2=CC(=CC=C2)C(C)(C)C#N)NC3=CC4=C(C=C3)N=CN(C4=O)C
In short: (§1)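 K562 cells at 2×10^6 cells/mL were treated with 10 μM compound for 30 min. Aliquots were heated for 3 min across 48°C-58°C, pooled, and extracted in PBS with 0.5% NP-40 at 4°C; soluble protein was the supernatant after 21,000xg for 90 min. Soluble protein was quantified by TMTpro 16plex LC-MS/MS with channel sums equalised, and reported as log2 fold change in thermal stability against DMSO controls, with values from duplicates.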

[2] = compound: CC1=C(C=C(C=C1)NC(=O)C2=CC(=CC=C2)N(C)C)NC(=O)C3=CC=C(C=C3)O
In short: as §1

[3] = compound: CC1=CC=C(C=C1)SC2=C3C=C(SC3=CN=C2)C(=O)N
In short: as §1

[4] = compound: CC1=NC(=CC=C1)C2=C(N=C(N2)C(C)(C)C)C3=CC4=NC=CN=C4C=C3
In short: as §1

Nexturastat A = compound: CCCCN(Cc1ccc(C(=O)NO)cc1)C(=O)Nc1ccccc1 [Nexturastat A]
In short: as §1

vemurafenib = compound: CCCS(=O)(=O)Nc1ccc(F)c(C(=O)c2c[nH]c3ncc(-c4ccc(Cl)cc4)cc23)c1F [vemurafenib]
In short: as §1

[5] = compound: CCCS(=O)(=O)Nc1ccc(F)c(C(=O)c2c[nH]c3ncc(Cl)cc23)c1F
In short: as §1

[6] = compound: CCCc1cc(C)[nH]c(=O)c1CNC(=O)c1cc(-c2ccnc(N3CCN(C)CC3)c2)cc2c1cnn2C(C)C
In short: as §1

givinostat = compound: CCN(CC)Cc1ccc2cc(COC(=O)Nc3ccc(C(=O)NO)cc3)ccc2c1 [givinostat]
In short: as §1

barasertib = compound: CCN(CCCOc1ccc2c(Nc3cc(CC(=O)Nc4cccc(F)c4)[nH]n3)ncnc2c1)CCOP(=O)(O)O [barasertib]
In short: as §1

[7] = compound: CC[C@@H]1C(=O)N(C)c2cnc(Nc3ccc(C(=O)NC4CCN(C)CC4)cc3OC)nc2N1C1CCCC1
In short: as §1

volasertib = compound: CC[C@@H]1C(=O)N(C)c2cnc(Nc3ccc(C(=O)N[C@H]4CC[C@H](N5CCN(CC6CC6)CC5)CC4)cc3OC)nc2N1C(C)C [volasertib]
In short: as §1

[8] = compound: CC[C@H](C)N1C=C(C2=C(C=C(C=C21)C3=CN=C(C=C3)N4CCNCC4)C(=O)NCC5=C(C=C(NC5=O)C)C)C
In short: as §1

epoxomicin = compound: CC[C@H](C)[C@@H](C(=O)N[C@@H]([C@@H](C)O)C(=O)N[C@@H](CC(C)C)C(=O)[C@]1(CO1)C)NC(=O)[C@H]([C@@H](C)CC)N(C)C(=O)C [epoxomicin]
In short: as §1

[9] = compound: CCn1c(C(=O)N(C2CC2)C2CC2)cc2c3c(ncn3C)c(Nc3cc(C)n(C)n3)nc21
In short: as §1

[10] = compound: CCn1cc(-c2ccnc3[nH]c(-c4cccc(CN(C)C)c4)cc23)c(-c2ccc(NC(=O)N(C)C)cc2)n1
In short: as §1

[11] = compound: CN(C)CC(=O)Nc1ccc2[nH]c(=O)c3ccccc3c2c1
In short: as §1

rosiglitazone = compound: CN(CCOC1=CC=C(C=C1)C[C@H]2C(=O)NC(=O)S2)C3=CC=CC=N3 (racemic) [rosiglitazone]
In short: as §1

[12] = compound: CN1C2=C(C3=C1C(=O)N(N=C3)CC4=CC(=CC=C4)N)SC(=C2)S(=O)C
In short: as §1

[13] = compound: CN1CCC(CNc2ccc3ncc(-c4cccc(OC(F)(F)F)c4)n3n2)CC1
In short: as §1

Measured: log2 fold change

AKR1C3 (UniProt P42330)
inactive: [1] -0.034 | [2] -0.207 | [3] 0.268 | [4] -0.007 | Nexturastat A 0.022 | vemurafenib -0.032 | [5] 0.066 | [6] 0.289 | givinostat -0.003 | barasertib 0.014 | [7] 0.011 | volasertib 0.009 | [8] -0.01 | epoxomicin 0 | [9] 0.131 | [10] -0.247 | [11] 0.067 | rosiglitazone -0.06 | [12] -0.127 | [13] 0.214

AMFR (UniProt Q9UKV5)
inactive: [1] -0.013 | [2] 0.01 | [3] -0.029 | [4] -0.104 | Nexturastat A -0.033 | vemurafenib 0.005 | [5] 0.009 | [6] -0.042 | givinostat 0.086 | barasertib 0.041 | [7] -0.205 | volasertib -0.215 | [8] 0.044 | epoxomicin 0.049 | [9] -0.059 | [10] 0 | [11] -0.007 | rosiglitazone 0.022 | [12] 0.01 | [13] -0.055

ATP6V1H (UniProt Q9UI12)
Sequence of UniProt Q9UI12 (Q9UI12 whole entry, looked up): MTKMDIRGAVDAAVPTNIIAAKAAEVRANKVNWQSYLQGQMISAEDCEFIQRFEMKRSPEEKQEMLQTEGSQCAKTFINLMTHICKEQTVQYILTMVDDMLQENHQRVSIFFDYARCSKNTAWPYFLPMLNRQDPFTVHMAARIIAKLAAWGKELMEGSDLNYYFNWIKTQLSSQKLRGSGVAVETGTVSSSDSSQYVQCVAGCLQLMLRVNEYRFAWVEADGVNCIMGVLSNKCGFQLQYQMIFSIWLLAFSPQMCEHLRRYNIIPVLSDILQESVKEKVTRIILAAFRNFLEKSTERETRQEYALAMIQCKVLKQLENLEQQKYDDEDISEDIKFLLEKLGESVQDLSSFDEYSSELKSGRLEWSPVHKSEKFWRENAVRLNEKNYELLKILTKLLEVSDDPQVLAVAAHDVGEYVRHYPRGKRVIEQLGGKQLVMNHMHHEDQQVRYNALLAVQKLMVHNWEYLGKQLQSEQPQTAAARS
inactive: [1] 0.028 | [2] -0.016 | [3] 0.045 | [4] 0.014 | Nexturastat A -0.008 | vemurafenib -0.004 | [5] 0.077 | [6] 0.022 | givinostat 0.03 | barasertib 0.018 | [7] -0.085 | volasertib -0.093 | [8] 0.069 | epoxomicin 0.098 | [9] 0.041 | [11] 0.012 | rosiglitazone 0.048 | [12] -0.026 | [13] -0.069
active: [10] -0.244

ARFIP1 (UniProt P53367)
Sequence of UniProt P53367 (P53367 whole entry, looked up): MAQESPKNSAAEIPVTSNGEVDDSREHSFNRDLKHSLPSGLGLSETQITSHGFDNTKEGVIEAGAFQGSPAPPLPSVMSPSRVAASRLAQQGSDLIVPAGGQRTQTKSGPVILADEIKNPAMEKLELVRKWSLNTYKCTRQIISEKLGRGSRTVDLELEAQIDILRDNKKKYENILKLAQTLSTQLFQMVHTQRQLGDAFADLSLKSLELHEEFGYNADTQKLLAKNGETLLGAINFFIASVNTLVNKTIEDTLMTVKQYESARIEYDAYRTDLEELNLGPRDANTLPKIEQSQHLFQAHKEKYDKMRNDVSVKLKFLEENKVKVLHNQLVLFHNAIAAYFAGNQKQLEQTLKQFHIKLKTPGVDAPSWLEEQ
inactive: [1] -0.031 | [2] 0.042 | [3] 0.022 | [4] -0.006 | Nexturastat A -0.081 | vemurafenib -0.026 | [5] 0.084 | [6] 0.045 | givinostat 0.058 | barasertib 0.046 | [7] -0.008 | volasertib -0.184 | [8] 0.113 | epoxomicin -0.003 | [9] -0.101 | [10] 0.083 | [11] -0.011 | rosiglitazone 0.856 | [12] -0.053 | [13] -0.421

ATP23 (UniProt Q9Y6H3)
Sequence of UniProt Q9Y6H3 (Q9Y6H3 whole entry, looked up): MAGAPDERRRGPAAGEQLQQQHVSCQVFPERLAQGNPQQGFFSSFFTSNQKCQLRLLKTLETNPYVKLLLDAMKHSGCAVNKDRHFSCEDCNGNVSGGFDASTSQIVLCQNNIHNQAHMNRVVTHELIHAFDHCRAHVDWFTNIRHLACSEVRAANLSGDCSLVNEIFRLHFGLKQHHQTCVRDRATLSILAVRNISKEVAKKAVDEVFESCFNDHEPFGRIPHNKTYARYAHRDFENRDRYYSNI
active: [13] -0.478
inactive: [1] 0.027 | [2] -0.013 | [3] 0.122 | [4] 0.058 | Nexturastat A -0.172 | vemurafenib 0.021 | [5] -0.039 | [6] -0.031 | givinostat -0.012 | barasertib -0.049 | [7] -0.007 | volasertib 0.004 | [8] -0.078 | epoxomicin 0.016 | [9] 0.059 | [10] 0.055 | [11] -0.045 | rosiglitazone -0.011 | [12] -0.087

ALDH2 (UniProt P05091)
Sequence of UniProt P05091 (P05091 whole entry, looked up): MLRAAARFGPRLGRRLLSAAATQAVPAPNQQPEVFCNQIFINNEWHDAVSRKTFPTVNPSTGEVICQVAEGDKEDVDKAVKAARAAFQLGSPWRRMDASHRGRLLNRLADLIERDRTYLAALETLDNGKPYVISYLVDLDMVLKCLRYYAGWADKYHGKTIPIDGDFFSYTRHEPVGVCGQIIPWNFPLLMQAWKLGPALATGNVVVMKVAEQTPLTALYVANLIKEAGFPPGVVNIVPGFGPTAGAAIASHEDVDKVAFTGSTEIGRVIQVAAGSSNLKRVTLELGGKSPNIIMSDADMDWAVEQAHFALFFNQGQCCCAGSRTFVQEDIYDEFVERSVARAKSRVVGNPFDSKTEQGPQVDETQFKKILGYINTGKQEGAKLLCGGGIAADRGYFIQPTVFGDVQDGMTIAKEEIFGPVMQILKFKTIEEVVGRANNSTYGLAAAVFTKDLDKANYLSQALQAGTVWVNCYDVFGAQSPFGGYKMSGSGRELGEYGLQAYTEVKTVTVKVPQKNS
active: Nexturastat A -0.264
inactive: [1] 0.089 | [2] 0.03 | [3] 0.039 | [4] 0.029 | vemurafenib 0.044 | [5] -0.011 | [6] -0.012 | givinostat 0.016 | barasertib 0.003 | [7] -0.025 | volasertib 0.06 | [8] -0.009 | epoxomicin -0.038 | [9] -0.017 | [10] -0.042 | [11] 0.029 | rosiglitazone 0.058 | [12] -0.048 | [13] -0.006

ATP1A4 (UniProt Q13733)
Sequence of UniProt Q13733 (Q13733 whole entry, looked up): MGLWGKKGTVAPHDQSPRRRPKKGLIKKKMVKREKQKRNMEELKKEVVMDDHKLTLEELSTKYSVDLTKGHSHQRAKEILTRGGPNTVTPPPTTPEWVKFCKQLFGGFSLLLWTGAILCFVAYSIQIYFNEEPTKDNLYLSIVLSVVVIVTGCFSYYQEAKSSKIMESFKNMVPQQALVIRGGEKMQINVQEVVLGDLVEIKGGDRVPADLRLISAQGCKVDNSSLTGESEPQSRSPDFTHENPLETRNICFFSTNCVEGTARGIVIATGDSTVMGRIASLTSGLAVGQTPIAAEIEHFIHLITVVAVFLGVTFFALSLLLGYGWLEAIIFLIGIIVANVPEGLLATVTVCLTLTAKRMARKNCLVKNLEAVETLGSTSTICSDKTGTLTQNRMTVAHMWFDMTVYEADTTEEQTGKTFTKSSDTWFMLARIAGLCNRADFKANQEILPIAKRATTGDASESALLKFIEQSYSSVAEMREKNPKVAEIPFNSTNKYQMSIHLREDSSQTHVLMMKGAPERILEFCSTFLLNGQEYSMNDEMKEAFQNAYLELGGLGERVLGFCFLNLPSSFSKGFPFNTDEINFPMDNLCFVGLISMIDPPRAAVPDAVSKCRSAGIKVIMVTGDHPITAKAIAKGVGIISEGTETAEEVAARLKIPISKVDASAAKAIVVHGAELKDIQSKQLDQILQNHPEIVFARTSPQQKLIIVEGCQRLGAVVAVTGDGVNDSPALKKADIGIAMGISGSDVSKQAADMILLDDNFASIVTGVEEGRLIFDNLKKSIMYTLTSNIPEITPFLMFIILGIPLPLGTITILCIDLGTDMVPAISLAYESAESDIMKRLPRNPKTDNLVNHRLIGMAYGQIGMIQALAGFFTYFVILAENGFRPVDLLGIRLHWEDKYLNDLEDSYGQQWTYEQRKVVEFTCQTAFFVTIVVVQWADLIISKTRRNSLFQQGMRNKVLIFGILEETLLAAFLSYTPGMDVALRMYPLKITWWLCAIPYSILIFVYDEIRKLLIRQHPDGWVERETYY
inactive: [1] 0.017 | [2] 0.029 | [3] 0.141 | [4] 0.065 | Nexturastat A -0.03 | vemurafenib -0.137 | [5] -0.08 | [6] -0.026 | givinostat -0.216 | barasertib 0 | [7] 0.125 | volasertib 0.07 | [8] -0.025 | epoxomicin 0.081 | [9] -0.004 | [10] -0.056 | [11] -0.05 | rosiglitazone 0.006 | [12] -0.057
active: [13] 0.26

AKT1 (UniProt P31749)
Sequence of UniProt P31749 (P31749 whole entry, looked up): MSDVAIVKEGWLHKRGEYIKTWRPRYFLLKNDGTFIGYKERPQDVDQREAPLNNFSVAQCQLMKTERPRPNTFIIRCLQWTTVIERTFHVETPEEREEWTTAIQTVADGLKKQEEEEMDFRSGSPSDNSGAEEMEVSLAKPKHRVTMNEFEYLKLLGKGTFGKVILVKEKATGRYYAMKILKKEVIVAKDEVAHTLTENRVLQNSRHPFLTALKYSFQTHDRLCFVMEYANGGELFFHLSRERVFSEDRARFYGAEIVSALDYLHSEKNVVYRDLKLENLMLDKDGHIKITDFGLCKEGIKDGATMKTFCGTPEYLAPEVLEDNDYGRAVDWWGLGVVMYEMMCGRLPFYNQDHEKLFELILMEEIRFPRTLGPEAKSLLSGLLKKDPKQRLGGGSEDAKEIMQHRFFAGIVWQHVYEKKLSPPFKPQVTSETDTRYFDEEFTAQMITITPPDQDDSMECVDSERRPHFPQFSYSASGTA
inactive: [1] 0.118 | [2] -0.105 | [3] -0.035 | [4] 0.019 | Nexturastat A 0.145 | vemurafenib -0.227 | [5] 0.008 | [6] 0.049 | givinostat 0.133 | barasertib -0.03 | [7] 0 | volasertib -0.503 | [8] 0.068 | epoxomicin 0.158 | [9] -0.119 | [10] -0.08 | [11] 0.133 | rosiglitazone 0.257 | [12] 0.107 | [13] 0.222

ALG5 (UniProt Q9Y673)
inactive: [1] 0.039 | [2] 0.019 | [3] -0.001 | [4] 0.049 | Nexturastat A -0.055 | vemurafenib 0.035 | [5] 0.059 | [6] 0.025 | givinostat 0.01 | barasertib 0.02 | [7] -0.028 | volasertib -0.026 | [8] 0.017 | epoxomicin 0.043 | [9] -0.036 | [10] -0.069 | [11] 0.035 | rosiglitazone 0.078 | [12] -0.088 | [13] 0.017

AP2A1 (UniProt O95782)
Sequence of UniProt O95782 (O95782 whole entry, looked up): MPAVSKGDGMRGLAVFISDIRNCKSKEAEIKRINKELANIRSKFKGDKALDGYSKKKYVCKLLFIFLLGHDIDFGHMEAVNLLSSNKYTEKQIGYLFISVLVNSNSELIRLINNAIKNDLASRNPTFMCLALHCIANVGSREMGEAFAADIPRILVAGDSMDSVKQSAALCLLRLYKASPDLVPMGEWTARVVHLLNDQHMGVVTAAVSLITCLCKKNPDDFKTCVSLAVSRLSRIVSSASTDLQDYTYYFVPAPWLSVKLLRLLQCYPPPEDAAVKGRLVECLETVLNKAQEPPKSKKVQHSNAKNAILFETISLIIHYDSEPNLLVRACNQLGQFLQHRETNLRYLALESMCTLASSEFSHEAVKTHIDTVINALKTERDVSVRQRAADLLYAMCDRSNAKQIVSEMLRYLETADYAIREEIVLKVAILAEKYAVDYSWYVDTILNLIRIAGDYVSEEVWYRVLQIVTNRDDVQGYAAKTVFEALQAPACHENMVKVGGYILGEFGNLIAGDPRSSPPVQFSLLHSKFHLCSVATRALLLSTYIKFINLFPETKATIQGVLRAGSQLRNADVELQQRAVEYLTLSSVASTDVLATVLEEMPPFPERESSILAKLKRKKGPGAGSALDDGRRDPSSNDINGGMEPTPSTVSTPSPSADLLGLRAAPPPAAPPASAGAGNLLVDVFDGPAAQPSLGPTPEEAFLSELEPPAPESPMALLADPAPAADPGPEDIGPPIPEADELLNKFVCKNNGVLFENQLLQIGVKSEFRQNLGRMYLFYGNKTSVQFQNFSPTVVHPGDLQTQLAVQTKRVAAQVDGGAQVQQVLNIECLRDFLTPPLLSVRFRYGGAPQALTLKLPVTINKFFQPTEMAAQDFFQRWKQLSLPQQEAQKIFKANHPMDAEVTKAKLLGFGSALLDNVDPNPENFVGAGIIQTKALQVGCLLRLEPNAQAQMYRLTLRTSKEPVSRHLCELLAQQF
inactive: [1] 0.024 | [2] -0.016 | [3] 0.004 | [4] 0.084 | Nexturastat A 0.048 | vemurafenib 0.009 | [5] 0.03 | [6] -0.003 | givinostat 0.008 | barasertib -0.028 | [7] 0.076 | volasertib -0.085 | [8] 0.015 | epoxomicin -0.011 | [9] 0.022 | [10] -0.002 | [11] -0.041 | rosiglitazone -0.011 | [12] 0.005 | [13] 0

ADD3 (UniProt Q9UEY8)
Sequence of UniProt Q9UEY8 (Q9UEY8 whole entry, looked up): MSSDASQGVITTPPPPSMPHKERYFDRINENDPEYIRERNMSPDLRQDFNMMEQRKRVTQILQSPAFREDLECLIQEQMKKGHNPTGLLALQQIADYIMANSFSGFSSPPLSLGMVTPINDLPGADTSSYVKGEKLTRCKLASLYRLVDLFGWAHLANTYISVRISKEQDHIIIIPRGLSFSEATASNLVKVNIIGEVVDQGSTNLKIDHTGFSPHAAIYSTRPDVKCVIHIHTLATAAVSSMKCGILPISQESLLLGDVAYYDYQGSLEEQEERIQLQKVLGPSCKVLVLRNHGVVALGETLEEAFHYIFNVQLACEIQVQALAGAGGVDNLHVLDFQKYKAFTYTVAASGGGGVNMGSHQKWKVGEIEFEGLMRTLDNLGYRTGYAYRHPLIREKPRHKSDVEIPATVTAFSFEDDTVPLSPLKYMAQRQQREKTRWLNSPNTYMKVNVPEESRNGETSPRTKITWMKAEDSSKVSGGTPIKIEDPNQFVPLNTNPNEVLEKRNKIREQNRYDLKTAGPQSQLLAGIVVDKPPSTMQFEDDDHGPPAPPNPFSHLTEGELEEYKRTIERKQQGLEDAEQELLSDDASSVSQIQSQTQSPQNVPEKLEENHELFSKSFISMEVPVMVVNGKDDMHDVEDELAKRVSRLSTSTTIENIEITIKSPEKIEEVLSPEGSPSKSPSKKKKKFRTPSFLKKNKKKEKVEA
inactive: [1] 0.024 | [2] 0.016 | [3] -0.015 | [4] -0.003 | Nexturastat A 0.021 | vemurafenib -0.021 | [5] 0.006 | [6] -0.013 | givinostat -0.043 | barasertib -0.01 | [7] 0.098 | volasertib 0.056 | [8] -0.024 | epoxomicin 0.014 | [9] 0.01 | [10] 0.054 | [11] -0.03 | rosiglitazone -0.006 | [12] -0.056 | [13] -0.023
